From PubChem BioAssay (NCATS)
Results filed as inconclusive are left out. The source made the active and inactive calls. Calls follow the shape of the dose curve; as a rule, active = well fitted cell-killing curve with a large enough effect; inconclusive = small, poorly fitted or top-dose-only effect, or effect the other way; inactive = no such curve, though single readings can be large or run the other way.

Tests used:
[1] = Quantitative High-Throughput drug screen in 47 multiple myeloma cell lines against the NCATS MIPE library collection: OPM1_PLB cell viability assay (AID 1918989); also: nearly all actives have a fitted effect of over 40% in size
Summary of the method: (§1)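 Plated at 500 cells per well, myeloma lines received MIPE 4.0 compounds by pin tool. Following 48 h culture at 37 °C, CellTiter-Glo luminescence gave viability relative to DMSO and media-only controls.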

[2] = Quantitative High-Throughput drug screen in 47 multiple myeloma cell lines against the NCATS MIPE library collection: XG6_PLB cell viability assay (AID 1919865); also: nearly all actives have a fitted effect of over 40% in size
Summary of the method: as §1

[3] = Quantitative High-Throughput drug screen in 47 multiple myeloma cell lines against the NCATS MIPE library collection: XG1_PLB cell viability assay (AID 1919866); also: nearly all actives have a fitted effect of over 35% in size
Summary of the method: as §1

[4] = Quantitative High-Throughput drug screen in 47 multiple myeloma cell lines against the NCATS MIPE library collection: VP6_DJ cell viability assay (AID 1919867); also: nearly all actives have a fitted effect of over 40% in size
Summary of the method: as §1

[5] = Quantitative High-Throughput drug screen in 47 multiple myeloma cell lines against the NCATS MIPE library collection: PE2_PLB cell viability assay (AID 1919869); also: nearly all actives have a fitted effect of over 35% in size
Summary of the method: as §1

[6] = Quantitative High-Throughput drug screen in 47 multiple myeloma cell lines against the NCATS MIPE library collection: U266_ATCC cell viability assay (AID 1919864); also: nearly all actives have a fitted effect of over 35% in size;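 as to viability (% of DMSO control): 0% = media-only wells without cells and 100% = DMSO-only wells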
Summary of the method: as §1

[7] = Quantitative High-Throughput drug screen in 47 multiple myeloma cell lines against the NCATS MIPE library collection: UTMC2_PLB cell viability assay (AID 1919868); settings: CellTiter-Glo ATP luminescence, 48 h; viability (% of DMSO control): at 45.8 µM (top of the series); also: nearly all actives have a fitted effect of over 55% in size;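 as to viability (% of DMSO control): 100% = DMSO-only wells and 0% = media-only wells without cells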
Summary of the method: as §1

[8] = Quantitative High-Throughput drug screen in 47 multiple myeloma cell lines against the NCATS MIPE library collection: SKMM1_PLB cell viability assay (AID 1919863); settings: SKMM1 myeloma viability, CellTiter-Glo ATP, 48 h; viability: stronger effect = lower value; also: nearly all actives have a fitted effect of over 35% in size
Summary of the method: as §1
Potency is read from the fitted curve at half-maximal effect.

CC(=O)N[C@H]1[C@@H]([C@H](O)[C@H](O)CO)OC(C(=O)O)=C[C@@H]1N=C(N)N
inactive: Potency [1] | Potency [2] | Potency [3] | Potency [4] | Potency [5]

CC(=O)O[C@H]1C[C@@H]2CC[C@H]3[C@H]4C[C@H]([N+]5(C)CCCCC5)[C@@H](OC(C)=O)[C@@]4(C)CC[C@@H]3[C@@]2(C)C[C@H]1[N+]1(C)CCCCC1
active: Potency [6] 23.5 µM
inactive: Potency [2] | Potency [3]

Cc1cn([C@@H]2O[C@H](CO)[C@@H](O)[C@H]2F)c(=O)[nH]c1=O
inactive: Potency [1] | Potency [3] | Potency [7] | Potency [5]
active: Potency [4] 14.8 µM

C[N+](C)([O-])CCNc1ccc(NCC[N+](C)(C)[O-])c2c1C(=O)c1c(O)ccc(O)c1C2=O
active: Potency [2] 13.2 µM
inactive: Potency [4] | Potency [5]

O=C(O)[C@H](CC(=O)N1C[C@@H]2CCCC[C@H]2C1)Cc1ccccc1
inactive: Potency [1] | Potency [6] | Potency [7] | Potency [5]

CN(C)CC[C@H](c1ccc(Cl)cc1)c1ccccn1
active: Potency [3] 6.62 µM
inactive: Potency [7] | Potency [5]

CCn1c(=O)c2c(nc(C=Cc3ccc(OC)c(OC)c3)n2C)n(CC)c1=O
active: Potency [5] 14.8 µM
inactive: viability [8] 123% | Potency [3] | Potency [7]

C[C@H](CCC(=O)O)[C@H]1CC[C@H]2[C@@H]3[C@H](O)C[C@@H]4C[C@H](O)CC[C@]4(C)[C@@H]3CC[C@]12C
inactive: Potency [1] | Potency [2] | Potency [3] | Potency [5]

C[C@]12CCC(=O)C=C1[C@@H]1CC1[C@H]1[C@H]3[C@@H]4C[C@H]4[C@@]4(CCC(=O)O4)[C@@]3(C)CC[C@H]12 (some centres not stated)
inactive: Potency [1] | Potency [6] | Potency [4] | Potency [5]

C[C@@H](Cc1cc2c(c(C(N)=O)c1)N(CCCO)CC2)NCCOc1ccccc1OCC(F)(F)F
inactive: Potency [1] | Potency [2] | Potency [5]

O=c1[nH]c(=O)n([C@H]2C[C@@H](O)[C@@H](CO)O2)cc1C=CBr
inactive: Potency [2] | Potency [3] | Potency [4] | Potency [5]
active: Potency [1] 0.105 µM

Nc1ccn(C[C@@H](CO)OCP(=O)(O)O)c(=O)n1
inactive: Potency [6] | Potency [2] | Potency [4]

Nc1nc(=O)n([C@H]2CSC(CO)O2)cc1F (some centres not stated)
inactive: viability [8] 114% | Potency [2] | Potency [3] | Potency [4] | Potency [5]

COc1ccc(Nc2nccc(NCCO)n2)cc1
active: Potency [4] 1.66 µM
inactive: Potency [1] | Potency [2] | Potency [3] | Potency [7]

O=C(O)C=Cc1ccc(Cn2ccnc2)cc1
inactive: Potency [1] | Potency [6] | Potency [2] | Potency [3] | Potency [4] | Potency [7] | Potency [5]

COc1cc(C)c(C=CC(C)=CC=CC(C)=CC(=O)O)c(C)c1C
inactive: viability [8] 132% | Potency [6] | Potency [2] | Potency [3]

O=C(C[C@@H]1CC=CCCC(=O)O[C@H](c2ccccc2)CNC1=O)NCc1ccc(Cl)cc1
active: Potency [2] 6.62 µM | Potency [4] 13.2 µM | Potency [5] 9.35 µM
inactive: Potency [1] | Potency [7]

CC(Oc1ccc(O)cc1)(P(=O)(O)O)P(=O)(O)O
active: Potency [5] 2.35 µM
inactive: viability [8] 108% | Potency [2] | Potency [3] | Potency [4]

O=C(Nc1ccc(Oc2ccnc3[nH]ccc23)c(F)c1)c1cccn(-c2ccc(F)cc2)c1=O
active: Potency [2] 26.4 µM | Potency [3] 26.4 µM | Potency [4] 20.9 µM
inactive: Potency [1] | Potency [6] | Potency [7] | Potency [5]

CC1(C)CC(O)CC(C)(C)N1[O]
inactive: Potency [1] | Potency [2] | Potency [3] | Potency [5]

CC(C)OC(=O)[C@H](C)N[P@](=O)(OC[C@H]1O[C@@H](n2ccc(=O)[nH]c2=O)[C@](C)(F)[C@H]1O)Oc1ccccc1
inactive: viability [8] 127%

CC(C)N(CC[C@H](c1ccccc1)c1cc(CO)ccc1O)C(C)C
inactive: Potency [2] | Potency [3] | Potency [4] | Potency [5]

CCCc1nc(C(C)(C)O)c(C(=O)O)n1Cc1ccc(-c2ccccc2-c2nn[nH]n2)cc1
inactive: viability [8] 131% | Potency [2] | Potency [3] | Potency [5]

O=C(c1ccc(F)cc1)N1CCC[C@H](c2nc(-c3ccc(F)cc3)no2)C1
inactive: Potency [1] | Potency [6] | Potency [2] | Potency [3] | Potency [4] | Potency [5]

COc1ccc(CCC(=O)c2c(O)cc(O[C@@H]3O[C@H](CO)[C@@H](O)[C@H](O)[C@@H]3O[C@@H]3O[C@@H](C)[C@H](O)[C@@H](O)[C@@H]3O)cc2O)cc1O
active: Potency [6] 8.33 µM | Potency [2] 5.26 µM | Potency [3] 7.43 µM | Potency [4] 9.35 µM | Potency [7] 9.35 µM | Potency [5] 7.43 µM
inactive: viability [8] 101%

C[C@H](O)[C@@H]1C(=O)N2C(C(=O)O)=C(S[C@@H]3CN[C@H](CNS(N)(=O)=O)C3)[C@@H](C)[C@@H]12
inactive: viability [8] 105% | Potency [6] | Potency [3] | Potency [4] | Potency [7]

CC(=O)O[C@]1(C(C)=O)CC[C@H]2[C@@H]3C=C(C)C4=CC(=O)CC[C@]4(C)[C@@H]3CC[C@@]21C
active: Potency [6] 8.33 µM | Potency [2] 4.18 µM | Potency [3] 6.62 µM | Potency [4] 7.43 µM

O=C(O)CCCCC(CCSCc1ccccc1)SCc1ccccc1 (configuration not stated)
inactive: viability [8] 120% | Potency [5]
active: Potency [4] 16.6 µM

CC(=O)NC(CS)C(=O)O (configuration not stated)
inactive: Potency [1] | Potency [2] | Potency [3] | Potency [4] | Potency [5]

OC[C@H]1OC(O)C[C@@H](O)[C@H]1O (some centres not stated)
inactive: viability [8] 120% | Potency [3] | Potency [7] | Potency [5]

NC(=O)c1ncn([C@@H]2O[C@H](CO)[C@@H](O)[C@@H]2O)c1O
inactive: Potency [1] | Potency [6] | Potency [2] | Potency [4] | Potency [7] | Potency [5]

C[C@@H]1C(=O)O[C@H]2CC34[C@H]5C[C@@H](C(C)(C)C)C36[C@H](OC(=O)[C@@H]6O)O[C@@]4(C(=O)O5)[C@]21O (some centres not stated)
inactive: Potency [6] | Potency [2] | Potency [3] | Potency [4] | Potency [7] | Potency [5]

COC(=O)[C@@H]1CC2=CC(=O)CC[C@]2(C)[C@@]23O[C@@H]2C[C@@]2(C)[C@H](CC[C@@]24CCC(=O)O4)[C@@H]13
inactive: Potency [6] | Potency [2] | Potency [3] | Potency [5]

Cc1cc(C(=O)NOCCO)c(Nc2ccc(I)cc2F)n(C)c1=O
inactive: viability [8] 90.9%

CC(Cc1ccc(O)c(O)c1)(NN)C(=O)O (configuration not stated)
inactive: Potency [2] | Potency [3] | Potency [7] | Potency [5]
active: Potency [8] 16.6 µM

CC(C)(O)[C@H]1CC[C@@](C)([C@H]2[C@@H](O)C[C@@]3(C)[C@@H]4C[C@H](O[C@@H]5O[C@H](CO)[C@@H](O)[C@H](O)[C@@H]5O)[C@H]5C(C)(C)[C@@H](O[C@@H]6OC[C@@H](O)[C@H](O)[C@@H]6O)CC[C@@]56C[C@@]46CC[C@]23C)O1
active: Potency [1] 16.6 µM
inactive: Potency [6] | Potency [3] | Potency [7]

CCCCCCCN(CC)CCCC(O)c1ccc(NS(C)(=O)=O)cc1 (configuration not stated)
inactive: Potency [6]
active: Potency [3] 18.7 µM

Nc1ccn(C2CO[C@H](CO)O2)c(=O)n1 (some centres not stated)
inactive: Potency [1] | Potency [6] | Potency [2] | Potency [3] | Potency [5]

CC(=CC(=O)Nc1ccccc1C(=O)O)c1ccc2ccccc2c1
active: Potency [2] 7.43 µM | Potency [4] 18.7 µM | Potency [5] 23.5 µM

CC(=O)N[C@@H]1[C@H](O[C@@H]2c3ccc(c(Cl)c3)Oc3cc4cc(c3O[C@H]3O[C@H](CO)[C@@H](O)[C@H](O)[C@H]3NC(=O)CCCCCCCC(C)C)Oc3ccc(cc3Cl)C[C@H]3NC(=O)[C@H](N)c5ccc(O)c(c5)Oc5cc(O)cc(c5)[C@H](NC3=O)C(=O)N[C@H]4C(=O)N[C@H]3C(=O)N[C@@H]2C(=O)N[C@@H](C(=O)O)c2cc(O)cc(O[C@H]4O[C@H](CO)[C@@H](O)[C@H](O)[C@H]4O)c2-c2cc3ccc2O)O[C@H](CO)[C@@H](O)[C@@H]1O
inactive: viability [8] 107% | Potency [3] | Potency [4] | Potency [7] | Potency [5]
